From PubChem BioAssay (Tox21) come the findings set out here.

Values without a mark were called inactive. Calls of active or inactive are those of the source. Calls come from the whole dose curve; as a rule, active = well fitted curve in the direction sought with a large enough effect in the repeat runs; inconclusive = weak or mixed curves; inactive = flat fitted curve, though single readings scatter.
% is set by controls: 0 for no effect and ±100 for the full control effect.

The nature of the test: qHTS assay to test for compound auto fluorescence at 535 nm (green) in HepG2 cells (AID 720675). The settings on record: green autofluorescence 485/535 nm, 1 h; series mostly up to 91.3 µM; fluorescence, % of fluorescein control: at the top concentration. The source says:
National Center for Advancing Translational Sciences [NCATS]
NIH Chemical Genomics Center [NCGC]
U.S. Environmental Protection Agency [EPA]
National Institutes of Environmental Health Sciences [NIEHS]
National Toxicology Program [NTP]
U.S. Food and Drug Administration [FDA]
Compound auto fluorescence often interferes with screening of the compound library against various biological targets and signaling pathways. Some of these compounds may have fluorophoric properties. Such properties may interfere with the assay outputs resulting in false positives and/or negatives. To decrease such complications and ensure the compound activities are relevant in terms of biological response, the Tox21 10K compound library was screened for auto fluorescence.
From the fluorophores used as reporter signals in our screening assays, the auto fluorescence equivalencies of compounds against three fluorophores have been evaluated: Triamterene, Fluorescein and Rose Bengal sodium for blue, green and red fluorescence, respectively. The fluorescence intensities were measured using Excitation/Emission wavelengths at 405/460nm, 485/535nm and 540/590nm for blue, green and red labels, respectively. This assay includes the green fluorescence data.
Tox21 Assay Protocol Summary:
2,000 HepG2 cells in 5 uL of culture medium (MEM containing 10% FBS) per well were dispensed into black wall/clear bottom 1536-well plates using a Multidrop Combi Dispenser (ThermoFisher Scientific, Waltham, MA). The assay plates were incubated overnight at 37 C to allow cell attachment to the well bottom, followed by the transfer of 23 nL compound or DMSO vehicle by a pintool work station (Kalypsys , San Diego, CA). After the assay plates were incubated for 1 hr at 37 C and 5% CO2, fluorescence intensities in the assay plates were measured by an Envision (PerkinElmer, Shelton, CT) plate reader using three labels for measuring blue, green and red fluorescence at […] 460, 535 and 590 nm respectively.
On the technique in general: In qHTS, concentration-response curves come from the screen itself.
Regarding `CCCCCBr`, the “fluorescence, % of fluorescein control” value is -0.0553% [at 95.7 µM].
`CCCCC(CC)CO[N+](=O)[O-]` (stereo not given): the “fluorescence, % of fluorescein control” value is 0.0142%.
The same measure, in the same setting: in the case of `C[C@H]1O[C@H](OC2[C@@H](O)[C@@H](O)C(O)[C@H](O)[C@H]2O)[C@@H](N)C[C@@H]1N=C(N)C(=O)O` (stereo not given in full) it was 0.0317%; in that of `C=CCN1C[C@H](C)N([C@H](c2ccc(C(=O)N(CC)CC)cc2)c2cccc(OC)c2)C[C@H]1C`, 0.0185% [at 46 µM].
On to `C[C@@H]1C[C@@H]([C@H](O)CC2CC(=O)NC(=O)C2)C(=O)[C@@H](C)C1`, for which the outcome was inactive.
On to `CCCCNC(=O)OCC#CI`, for which the outcome was inactive.
`O=C(CCl)CCl`: the molecule was called inactive.
Take `C=CCOCC1CO1` (stereo not given): the “fluorescence, % of fluorescein control” value was 0.0139%.
For `CCCC[N+]1(C)[C@@H]2CC(OC(=O)[C@H](CO)c3ccccc3)C[C@H]1[C@@H]1O[C@@H]12` (stereo not given in full), the “fluorescence, % of fluorescein control” value is -0.047% [at 46 µM].
On to `O=C1CC[C@@]2(O)[C@H]3Cc4ccc(O)c5c4[C@@]2(CCN3CC2CC2)[C@H]1O5`, for which the “fluorescence, % of fluorescein control” value was -0.153% [at 46 µM].
For `C[Si](Cn1cncn1)(c1ccc(F)cc1)c1ccc(F)cc1`, the outcome was inactive.
Turning to `CCC1(C2=NCCN2)Cc2ccccc2O1` (stereo not given), the “fluorescence, % of fluorescein control” value was -0.125% [at 46 µM].
On to `CC[N+]1(CCOC(=O)C(O)(c2ccccc2)c2ccccc2)CCCCC1`, for which the “fluorescence, % of fluorescein control” value is -0.0576% [at 46 µM].
On the same count and under the same terms, in the case of `O=C(Cc1ccccc1)OCCc1ccccc1` it was -0.0016%; in that of `CC(C)(C)NCC(O)c1cc(Cl)c(N)c(C(F)(F)F)c1` (stereo not given), 0.105% [at 46 µM].
On the same count and under the same terms, next, `CCOP(=O)(O)C(N)=O`: 0.0027%.
In the case of `CC(C)(C)N(NC(=O)c1ccc(Cl)cc1)C(=O)c1ccccc1`, the “fluorescence, % of fluorescein control” value is 0.0946%.
On to `CC(C)c1ccc(OP(=O)(Oc2ccc(C(C)C)cc2)Oc2ccc(C(C)C)cc2)cc1`, for which the result was inactive.
On to `CCOC(=O)NC(O)C(Cl)(Cl)Cl` (stereo not given), for which the “fluorescence, % of fluorescein control” value is -0.0472% [at 46 µM].
For `CN(C)c1ccc(N=O)cc1`, the call was inactive.
Consider `CCCCC1C(=O)NC(=O)N(C2CCCCC2)C1=O` (stereo not given), for which the “fluorescence, % of fluorescein control” value was 0.0133% [at 46 µM].
Turning to `CN(C)N`, the “fluorescence, % of fluorescein control” value was -0.0913%.
Regarding `CCCC(C)(COC(N)=O)COC(=O)NC(C)C` (stereo not given), the result was inactive.
With `C[N+]1(CCF)[C@@H]2CC[C@H]1CC(OC(=O)C(O)(c1ccccc1)c1ccccc1)C2` (stereo not given in full), the “fluorescence, % of fluorescein control” value was -0.0918% [at 46 µM].
With `NNCCO`, the “fluorescence, % of fluorescein control” value is -0.0409%.
As to `CCCCCCCCP(=O)(O)O`, the “fluorescence, % of fluorescein control” value was 0.0033%.
In the case of `C#C[C@]1(O)CC[C@H]2[C@@H]3CCC4=CC(=O)CCC4=C3C=C[C@@]21CC`, the “fluorescence, % of fluorescein control” value was 0.0342% [at 46 µM].
Turning to `CCCCCCCCCCCCN=C(N)N`, the fluorescence, % of fluorescein control was -0.0052% [at 3.72 µM].
With `C=CCSSCC=C`, the “fluorescence, % of fluorescein control” value is 0.0246%.
With `CCC1(CCC(C)C)C(=O)NC(=O)NC1=O`, the “fluorescence, % of fluorescein control” value was 0.031%.
On the same count and under the same terms, next, `CCCCCCCCCCCCN(C)C`: -0.0112%.
As to `Clc1ccc(Cl)c(Cl)c1`, the molecule was called inactive.
For `CCCCCl`, the call was inactive.
On to `O=P(OCC(Br)CBr)(OCC(Br)CBr)OCC(Br)CBr` (stereo not given), for which the outcome was inactive.
Regarding `NC(=O)CF`, the “fluorescence, % of fluorescein control” value is 0.0688%.
With `CCCN(CCC)C(=O)Cc1c(-c2ccc(Cl)cc2)nc2ccc(Cl)cn12`, the “fluorescence, % of fluorescein control” value was 0% [at 46 µM].
Same read-out and setting: in the case of `O=C([O-])c1ccccn1.O=C([O-])c1ccccn1.O=C([O-])c1ccccn1.[Cr+3]` it was -0.0462%; in that of `OCCSSCCO`, 0.0082%; in that of `COc1ccc(C(=O)c2c(C)n(CCN3CCOCC3)c3ccccc23)cc1`, -0.0165% [at 46 µM].
In the case of `C[C@H](N)[C@H](O)c1ccc(O)c(O)c1`, the “fluorescence, % of fluorescein control” value is 0.203% [at 46 µM].
